# Shown is part of a subset that was picked to be rich in hits.
# Pf Dd2 growth = Plasmodium falciparum Dd2 growth inhibition. P. falciparum Dd2 growth, SYBR Green, 72 h. AID 1347417. 120,000 tested, 4.3% active. Potency, µM (top dose mostly 28.9 µM), hits mostly inhibitors; active = well fitted inhibition curve with a large enough effect; note: nearly all actives have a fitted effect of over 65% in size
#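 Infected erythrocytes (Dd2, 0.3% parasitemia, 2.5% hematocrit final) are added to compound in RPMI-1640/Albumax II medium, grown 72 h at 37C in low oxygen, then lysed with saponin/Triton-X containing SYBR Green and read by fluorescence.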
# Numbers stand for hits; 0 = inactive.
SMILES,Pf Dd2 growth
COC(=O)c1cccc(C(=O)N[C@H]2CO[C@H]3[C@@H]2OC[C@H]3OC(=O)Nc2cccc(C(F)(F)F)c2)c1,0
COCc1nc(C2CCCN(C(=O)c3ccco3)C2)no1 (centres undefined),0
Cc1cc(C)cc(Oc2nc3ccccn3c(=O)c2/C=C(\C#N)c2nc3ccccc3s2)c1,0
Cc1cccc(Cn2c(CN3CCC(C(=O)NCc4cccnc4)CC3)cc3ccccc32)c1,0
CN(Cc1ccccc1)C(=O)c1ccc(CSc2nc3cccnc3n2Cc2ccccc2)cc1,10µM
Cc1ccc(C)c(NC(=O)Nc2cc3c(cc2N2CCCCC2)n(C)c(=O)n3C)c1,10µM
COCCNC(=O)[C@@H]1C[C@H](Oc2cccnc2)CN1C(=O)C1(C)CCCCC1,0
CC(NC(=O)c1cc(S(N)(=O)=O)ccc1F)c1ccc2c(c1)OCCCO2 (centres undefined),0
O=C(NCc1ccncc1)C1CCN(C(=O)c2ncn3c2COC(c2ccc(F)cc2)C3)CC1 (centres undefined),0
O=C(NCc1ccc(Cl)cc1)C1CCCN(c2cnn(Cc3ccccc3)c(=O)c2)C1 (centres undefined),11µM
c1cc(-c2noc([C@@H]3CCCN3C3CCC3)n2)cc(N2CCOCC2)n1,0
Cc1ccc(C(=O)NC2CCN(c3cc(-c4cccs4)[nH]n3)CC2)cc1F,11µM
COc1ccc(N2CC(c3noc(-c4ccc(OC(F)(F)F)cc4)n3)CC2=O)cc1 (centres undefined),0
Cc1ccc(C(=O)NC2CCN(c3cc(-c4ccccc4)[nH]n3)CC2)c(C)c1,0
O=C(c1ccc2c(c1)N(Cc1ccc(Cl)cc1)C(=O)c1ccccc1S2=O)N1CCOCC1 (centres undefined),0
COc1ccccc1C(=O)N1CCc2nc(C(C)C)nc(-c3ccc(Cl)cc3)c2CC1,0
CN1[C@@H](CCC(=O)NCc2ccccc2)CNC(=O)[C@@H]2[C@H]1CCN2Cc1ccc(O)cc1,0
COc1ccccc1-c1nn2c(=O)cc(CN3CCN(S(=O)(=O)c4ccc(C)cc4)CC3)nc2s1,0
CC(C)c1ccc(-c2noc(SCC(=O)N(C)c3ccc(F)cc3)n2)cc1,0.79µM
O=C(c1ccccn1)N1CCC(n2cc(-c3nc(-c4ccccc4)no3)nn2)CC1,0
COCCOc1cc(C)c2c(c1C)C[C@H]([C@H](C)C(=O)Nc1ccccn1)CC2,13µM
Cc1ccc(Cl)cc1-n1nc(-c2c(C)nc3scc(CC(=O)NCCC(C)C)n3c2=O)cc1C,7.9µM
CN(CCc1ccccc1)[C@@H]1[C@H](O)[C@H](CO)O[C@@H]1CNS(=O)(=O)c1cccs1,0
COc1ccc(CN2CCC(N3CCOCC3=O)CC2)cc1,0
Cc1sc(NC(=O)COc2ccc(C(C)(C)C)cc2)c(C(=O)OC(C)C)c1C,0
SMILES,Pf Dd2 growth
CCc1ccc(Nc2sc(C(=O)c3ccc(F)cc3)c(N)c2S(=O)(=O)c2ccccc2)cc1,8.9µM
Cc1nn2c(c1-c1ccccc1-c1ccccc1)N(Cc1cccc(O)c1)CCC2,0.79µM
COCc1ccc2c(c1)c(OC(C)(C)C(=O)NCC(F)(F)F)nn2Cc1ccccc1,0
COc1ccc(OC)c(NC(=O)Cn2c(-c3ccccc3)nc(C)cc2=O)c1,0
CCCn1nc(C)c(NC(=O)CC[C@H]2NC(=O)c3ccccc3NC2=O)c1C,0
O=C(Cn1nc2c(cc1=O)CCCCC2)N[C@@H](C(=O)O)c1ccccc1,0
Cc1cc(=O)cc(C(=O)N2CCC(O)(CN3CCOCC3)C(C)(C)C2)o1 (centres undefined),0
CN(C)c1ccc(-c2nnc([C@H]3CCN(Cc4ccco4)C3)o2)cc1,7.9µM
CCCCNC(=O)c1cn(C)c2ccc(S(=O)(=O)N3CCCC3)cc2c1=O,0
Cc1cccc(NC(=O)c2c(NC(=O)c3cccs3)sc3c2CCC(C)C3)c1 (centres undefined),0
O=C(NC1CCCC1)c1ccc2nnc(-c3cncc(Cl)c3)n2c1,0
Cc1cnc(-c2ccccc2)n1CCN,0
Cc1cc(N2CCCCC2)nc2ccc(NC(=O)CCC(=O)N3CCN(c4ccccc4)CC3)cc12,0
O=C(c1cccs1)N1CCC2(CC1)NC(=O)N(Cc1ccccc1)C2=O,0
Cc1cc(S(=O)(=O)N2CCC(c3noc(COc4ccc(F)cc4)n3)CC2)ccc1F,0
CCc1ccc(NC(=O)C2CCCN(S(=O)(=O)c3cccc4nsnc34)C2)cc1 (centres undefined),0
COc1cccc(C(=O)NCCC2CCN(C(=O)Nc3ccc(C)cc3)CC2)c1,0
Oc1ccccc1-c1nc2cnccn2c1Nc1ccc(Cl)cc1,2.5µM
Cc1cccc(CSc2nc3cccnc3n2Cc2ccc(C(=O)NCc3cccs3)cc2)c1,0
CC(C)c1nc2c(c(-c3ccc(O)cc3)n1)CN(C(=O)C1CC1)CC2,0
CC(C)NC(=O)N1CCCC(c2nc(-c3cccnc3)no2)CCNC(=O)CC1 (centres undefined),0
CN1CC(=O)N(C2CCC2)Cc2c1ncnc2N1CCC(N2CCCCC2)CC1,0
COC(=O)CCNC(=O)C1CN(S(=O)(=O)c2cccnc2)CC12CCCCC2 (centres undefined),0
O=C(CC[C@@H]1CNC(=O)[C@@H]2C[C@H](NC(=O)c3ccccc3)CN12)NCc1ccc(F)cc1,0
Cc1ncc2c(c1CNC(=O)c1cc(C(C)C)n3ncnc3n1)CCNC2,0
SMILES,Pf Dd2 growth
CC(C)CNC(=O)C1COC2(CCN(C(=O)c3ccccc3Cl)CC2)N1C(=O)c1ccccc1 (centres undefined),0
O=C(Nc1cc(-c2nc3cc(Cl)ccc3o2)ccc1Cl)c1cc([N+](=O)[O-])ccc1N1CCOCC1,0
CCC1=NS(=O)(=O)c2cc(NC(=O)C3CC3)ccc2N1CC(C)C,4.47µM
COc1ccccc1N1CCN(S(=O)(=O)c2cc3[nH]c(=O)c(=O)[nH]c3cc2C)CC1,0
CCCCN1C(=O)c2ccccc2C(C(=O)NC(C)C)C12CCCCC2 (centres undefined),0
Cn1nc2n(c1=O)CCN(Cc1ccncc1F)CC2,0
CNC(=O)[C@@H]1C[C@@H](O)CN1C1CCN(C(=O)c2nn(C)c3ccccc23)CC1,0
Cc1ccsc1CN1CCCCCCNC(=O)[C@@H]2CCC[C@@H]21,8.9µM
Cc1nn(C)c(C)c1CCC(=O)N1C[C@@H](Oc2cccnc2)C[C@H]1C(=O)NC1CC1,0
Cc1cccc(OCC(=O)N2CC(C(=O)NC3CCCCC3)C3(CCOCC3)C2)c1 (centres undefined),0
COc1ccc(-c2nc3ccccc3o2)cc1NC(=O)COc1ccc(C(C)(C)C)cc1,7.9µM
Cc1nc(N2CCCC2)ncc1C(=O)NCc1cccc(Cl)c1,0

# Screening results from PubChem.
